Measured values: PubChem BioAssay AID1159580 (chemical genetic matrix, 2015)
Hit rate of the full screen: of about 5,500 compounds, about 2,000 (36%) were called active. Roughly 18% stayed inconclusive and do not appear here. Cut-off read from the data, not from the text of the source: active = normalized growth mostly below about 0.91 (no sharp cut-off); inconclusive = no clear call, values can overlap the other calls; inactive = mostly above about 0.92. This is one part of the list.

Assay: chemical genetic growth profiling, strain panel (AID 1159580);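 note: tested at 20 µM; growth read once vehicle control cultures reached saturation at 30 °C; 1 = growth at the plate median or of vehicle wells; lower values mean less growth of the strain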
Conditions: S. cerevisiae deletion strains, growth OD

Measured: normalized growth

NCCNC(=O)c1ncsc1-c1cccc(F)c1
inactive: locus YAL013W, strain DEP1, active compounds read low 1.02 | locus YAL040C, strain CLN3, active compounds read low 0.986 | locus YCL061C, strain MRC1 (second series), active compounds read low 0.991 | locus YDR363W, strain ESC2, active compounds read low 1.02 | locus YER002W, strain NOP16, active compounds read low 1 | locus YGR078C, strain PAC10, active compounds read low 0.989 | locus YJR075W, strain HOC1, active compounds read low 1.01 | locus YMR307W, strain GAS1, active compounds read low 1 | locus YNL128W, strain TEP1, active compounds read low 0.99 | locus YNL153C, strain GIM3, active compounds read low 0.983 | locus YNL175C, strain NOP13, active compounds read low 0.984 | locus YNL197C, strain WHI3, active compounds read low 0.989 | locus YNL224C, strain SQS1, active compounds read low 0.996 | locus YOR083W, strain WHI5 (second series), active compounds read low 0.974
